Screening results as filed in PubChem BioAssay.
MEP2-GFP yeast: modulators of TOR pathway MEP2-GFP in S. cerevisiae | S. cerevisiae MEP2-GFP strain, flow cytometry GFP, 3 h; 100% = DMSO control level | GFP response vs DMSO, % at 10 µM | actives 0.51% (n = 330,000) | AID 2016;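 active = GFP response versus DMSO above a set limit, roughly screen mean plus 3 SD, cut at about 180% in these data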;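 also: median GFP fluorescence of the barcode-gated MEP2-GFP cells per well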
RPL19A-GFP yeast: yeast TOR pathway RPL19A-GFP modulation; actives 0.3% (n = 330,000); S. cerevisiae RPL19A-GFP strain, flow cytometry, 3 h; hits give low values; percent response vs DMSO, % at 10 µM;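 active = percent response vs DMSO below 50%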;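 also: median channel GFP fluorescence of the barcoded RPL19A-GFP strain; ratio of sample median GFP to plate DMSO average so 100% = DMSO; lower means less RPL19A-GFP as with rapamycin TOR inhibition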
CIT2-GFP yeast: alters CIT2-GFP fluorescence in TOR pathway yeast screen | S. cerevisiae CIT2-GFP strain, flow cytometry, 3 h; 100 means same as DMSO wells | GFP response vs DMSO, % at 10 µM | actives 0.065% (n = 320,000);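 active = GFP response relative to DMSO above a set limit, near the screen mean plus 3 SD, cut at about 150% in these data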;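 also: ratio of well median GFP fluorescence to mean of DMSO wells on the plate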
AGP1-GFP MLPCN: modulators of TOR pathway AGP1-GFP in S. cerevisiae. S. cerevisiae AGP1-GFP multiplex flow cytometry, 3 h; GFP as percent of DMSO wells. GFP response vs DMSO, % at 10 µM. actives 0.02% (n = 320,000). AID 2066;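 active = GFP response relative to DMSO above a set limit, near screen average plus 3 SD, cut at about 150% in these data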;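 also: median GFP channel fluorescence of the gated AGP1 strain per well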
LAP4-GFP MLPCN: alters LAP4-GFP fluorescence in TOR pathway yeast screen; S. cerevisiae LAP4-GFP multiplex, flow cytometry GFP, 3 h; median GFP as percent of DMSO wells; GFP response vs DMSO, % at 10 µM; actives 0.34% (n = 320,000);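 active = GFP response vs DMSO above a set limit, about the screen mean plus 3 SD, cut at about 150% in these data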
LAP4 cherry2: second confirmation of modulators of TOR reporter LAP4-GFP in yeast | shares compounds with LAP4-GFP MLPCN | S. cerevisiae LAP4-GFP strain, flow cytometry GFP, 3 h | GFP response vs DMSO, % at 10 µM | actives 20% (n = 590) | AID 2621;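 active = GFP signal as percent of the solvent control above about 150%, meaning raised reporter expression, limit read from the data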;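 also: ratio of well median GFP fluorescence to plate DMSO mean so 100% = DMSO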
MEP2-GFP pick2: yeast MEP2-GFP modulation, second cherry pick | actives 10% (n = 590) | GFP response vs DMSO, % at 10 µM | shares compounds with LAP4-GFP MLPCN | S. cerevisiae MEP2-GFP strain, flow cytometry GFP, 3 h;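 active = GFP signal above 150% of the solvent control wells, that is a rise of more than half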;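 also: median channel GFP fluorescence of all gated yeast cells per well; ratio of median GFP to plate DMSO average so 100% = DMSO level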
RPL19A-GFP pick2: yeast RPL19A-GFP TOR reporter modulation, second cherry pick | shares compounds with LAP4-GFP MLPCN | S. cerevisiae RPL19A-GFP strain, flow cytometry GFP, 3 h; hits give low values; 100% means same as DMSO wells | GFP response vs DMSO, % at 10 µM | actives 3% (n = 590) | AID 2623;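 active = under 65% GFP response relative to DMSO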;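 also: median GFP channel fluorescence per well over the all cells gate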
CIT2 GFP CP2: yeast CIT2-GFP TOR reporter modulation, second cherry pick | shares compounds with LAP4-GFP MLPCN | AID 2624 | actives 8% (n = 590) | S. cerevisiae CIT2-GFP strain, flow cytometry GFP, 3 h; DMSO control wells read 100% | GFP response vs DMSO, % at 10 µM;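 active = GFP response vs DMSO above about 150%, limit read from the data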;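 also: median green fluorescence per well over all gated yeast cells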
AGP1-GFP pick2: yeast AGP1-GFP TOR reporter modulation, second cherry pick; 590 tested, under 10 active; AID 2643; S. cerevisiae AGP1-GFP strain, flow cytometry GFP, 3 h; percent response vs DMSO, % at 10 µM; shares compounds with LAP4-GFP MLPCN;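 active = over 150 percent of DMSO response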;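 also: median GFP channel fluorescence over all cells without mother daughter split; sample median GFP divided by mean DMSO control so 100% equals DMSO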
Yeast autofluor: yeast s288c autofluorescence artifact, counter-screen; shares compounds with LAP4-GFP MLPCN; S. cerevisiae s288c, 520 nm autofluorescence, flow cytometry, 3 h; hits give high values; zero means same as solvent-only cells; fluorescence change (kMESF span) at 33 µM; 610 tested, under 10 active;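 active = fluorescence span over the dose series, or activity score, above about 33, limit read from the data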
Starred values were filed as active, the others as inactive; / = no result shown. Shown are actives, neighbours in structure and some others; about 0.93% of the full set was active somewhere.

SMILES | MEP2-GFP yeast | RPL19A-GFP yeast | CIT2-GFP yeast | AGP1-GFP MLPCN | LAP4-GFP MLPCN | Yeast autofluor | others
O=C(Nc1ccc(C(=O)N2CCCC2)cc1)c1ccccc1Br | 100.6 | 99.1 | 98.2 | 98.9 | 102.5 | /
COc1ccc(NC(=O)c2nc[nH]c2C(=O)NCCCCCNC(=O)OC(C)(C)C)cc1 | 89.3 | 98.0 | 95.7 | 82.7 | 123.4 | /
Cc1ccc(S(=O)(=O)/N=C(/Sc2ccccc2C(=O)O)c2ccccc2)cc1 | 97.3 | 97.5 | 91.3 | 93.8 | 97.7 | / | LAP4 cherry2=110.6;MEP2-GFP pick2=101.5;RPL19A-GFP pick2=101.9;CIT2 GFP CP2=105.2;AGP1-GFP pick2=93.5
CCc1ccc(NC(=O)c2[nH]c(C)c(C(C)=O)c2C)cc1 | 100.3 | 101.5 | 97.6 | 96.7 | 103.5 | /
N/C(Cc1ccc(Cl)c(Cl)c1)=N\OC(=O)c1cccs1 | 115.4 | 85.6 | 111.3 | 62.8 | 219.2* | 1.01
O=C1C(Cl)=C(Nc2ccccc2O)C(=O)N1CCc1ccccc1 | 104.2 | 102.7 | 97.8 | 97.4 | 98.8 | 0.4
O=C(Nc1ccccc1)c1cc2ccccc2o1 | 91.6 | 90.3 | 80.7 | 83.7 | 100.5 | /
COc1ccccc1NC1=C(Cl)C(=O)N(c2ccccc2)C1=O | 113.7 | 103.9 | 106.0 | 104.9 | 101.0 | -0.21
C#CCOCCOCCOCCNc1nc(N2CCN(C(=O)CCCCCCCCCCNC(=O)[C@H](CCCCN)n3cc(CCCC(=O)O)nn3)CC2)nc(N2CCN(C(=O)CCCCCCCCCCNC(=O)[C@H](CCCN=C(N)N)n3cc(C[C@@H](C)CC)nn3)CC2)n1 | 99.2 | 81.0 | 80.2 | 85.5 | 177.6* | 0 | LAP4 cherry2=107.7;MEP2-GFP pick2=164.7*;RPL19A-GFP pick2=92.0;CIT2 GFP CP2=102.9;AGP1-GFP pick2=109.8
C=C1CCN([C@H](C(=O)OCc2ccc(C)cc2)C(C)C)S(=O)(=O)c2ccccc21 | 94.9 | 94.4 | 90.7 | 84.6 | 106.4 | /
COC(=O)/C(=C/c1c[nH]c2ccccc12)NC(C)=O | 113.2 | 107.0 | 115.2 | 108.4 | 100.1 | /
O=C(Nc1ccc(O)cc1)C1CCCN1S(=O)(=O)c1ccc(F)cc1 (stereo unspecified) | 195.5* | 107.3 | 145.6 | 114.7 | 143.1 | 0 | LAP4 cherry2=101.2;MEP2-GFP pick2=101.3;RPL19A-GFP pick2=97.6;CIT2 GFP CP2=104.3;AGP1-GFP pick2=99.3
CCCn1c(N)c(C(=O)CSc2n[nH]c(-c3ccc(C)cc3)n2)c(=O)[nH]c1=O | 93.0 | 93.2 | 96.0 | 104.3 | 100.1 | /
COCCCNC(=O)Cn1nnc(-c2ccc(NC(=O)c3ccccc3F)cc2)n1 | 88.0 | 92.0 | 94.2 | 91.1 | 93.5 | /
CNc1nc(C)c([N+](=O)[O-])c(Nc2ccc(OC)cc2)n1 | 106.7 | 106.2 | 105.2 | 103.5 | 101.4 | /
Cc1cc(C)c(S(=O)(=O)NCC(=O)NCc2ccccn2)c(C)c1 | 95.5 | 96.8 | 95.1 | 97.9 | 93.5 | /
CCCN1CCc2c(sc(NC(=S)NC(=O)c3ccccc3)c2C#N)C1 | 129.1 | 112.2 | 157.1* | 100.5 | 139.4 | 1.61
O=C1C(=O)N(Cc2ccco2)C(c2cccc(Cl)c2)/C1=C(\O)c1ccc2c(c1)OCCO2 (stereo unspecified) | 174.5 | 98.8 | 73.8 | 90.1 | 93.1 | /
C#CCOCCOCCOCCNc1nc(N2CCN(C(=O)CCCCCCCCCCNC(=O)[C@H](CCCCN)n3cc(CCCC(=O)O)nn3)CC2)nc(N2CCN(C(=O)CCCCCCCCCCNC(=O)[C@H](CCCCN)n3cc(CCCC(=O)O)nn3)CC2)n1 | 85.5 | 88.5 | 81.2 | 81.2 | 121.1 | /
COc1ccccc1C(=O)NCCN1CCN(c2ccccc2)CC1 | 92.3 | 102.4 | 99.5 | 99.8 | 83.2 | /
